# According to ChEMBL document CHEMBL5308541, “MAIP: An Open-Source Tool to Enrich High-Throughput Screening Output and Identify Novel, Druglike Molecules with Antimalarial Activity” (ACS Med Chem Lett, 2023):
# Out of some 4,800 compounds screened, about 410 (8.5%) showed an effect of 50% or more. Only a selection was taken, and strong results are over-represented in it overall.
# Test system: Plasmodium falciparum
# Assay: Confirmatory screen in NF54 pLDH assay, in single point, at 2uM, 72h
# Format: functional, Erythrocyte
# Details: timepoint 72 hour
row,SMILES,% Inhibition [%]
1,COc1ccc2c(C)cc(NCCCN3CCC[C@H](C(N)=O)C3)nc2c1,100
2,O[C@H](COc1ccccc1CNCc1cc(-c2ccccc2)[nH]n1)CN1CCCCC1,103
3,CCN1CCN(c2ccccc2CNCCC2CCN(C)CC2)CC1,2
4,CN1CCC(N(Cc2ccccc2)C(=O)c2cc3cnccc3[nH]2)CC1,58
5,Cc1ccc2nccc(N3CCC(N4CCC(O)CC4)CC3)c2c1,12
6,O[C@H]1CCN(Cc2ccccc2CNc2cccc(-n3ccnc3)n2)C1,101
7,COCCN1CCC[C@@]2(CCN(c3ccnc4cc(Cl)ccc34)C2)C1,101
8,COc1ccc2[nH]cc(-c3ccc(N)nc3)c2c1,-21
9,Nc1cc(N2CCC(c3nc4cc(F)ccc4[nH]3)CC2)nc(N2CCOCC2)n1,42
10,CC(CNc1nc(NCC(C)N2CCOCC2)c2cc(Cl)ccc2n1)N1CCOCC1 (stereo unspecified),102
11,CCOc1cc2nccc(N3C[C@H]4CN(C)C[C@H]4C3)c2cc1OCC,96
12,Cc1ccccc1CN1CCC(CNc2c3c(nc4ccccc24)CCC3)CC1,103
13,c1cncc(-c2ccc(CNC3CCN(Cc4cccs4)CC3)cc2)c1,86
14,Cc1sc2nc(-c3ccccn3)nc(NCCc3nccn3C)c2c1-c1ccccc1,65
15,CCn1cc(-c2cccc(C(=O)N[C@@H](C)CN3CCc4ccccc4C3)c2)cn1,38
16,OCC1CCCN1CCCCNC1CC2(CCC2)Oc2ccccc21 (stereo unspecified),-5

row,SMILES,% Inhibition [%]
1,CCN1CCN(C[C@@H](C)CNCc2cc(-c3ccccc3)ccc2OC)CC1,-4
2,CC(C)(C)n1ncc2c(NCc3ccc4cccnc4c3O)ncnc21,37
3,CN([C@@H](c1ccccc1)c1ccccc1Br)S(=O)(=O)c1c[nH]c2ncccc12,67
4,CN(C)CCN1CCC(NC2CCC(O)(c3cccc(Cl)c3)CC2)CC1 (stereo unspecified),33
5,CN(C[C@H](O)COc1cccc(CNCCCOc2cccnc2)c1)C1CCCCC1,44
6,CN(c1ccccc1)c1ccc(CN2CCN([C@H]3CCNC3)CC2)cc1,0
7,CN1CCN(CCOc2ccccc2CN(C)Cc2cc3cc(F)ccc3[nH]2)CC1,104
8,Cc1ccc2[nH]cc(-c3cc(N4CCOCC4)nc(N)n3)c2c1,55
9,Cc1ccc(-c2cc(C(=O)NC3CCN(C4CCN(C)CC4)CC3)n[nH]2)cc1C,102
10,NCC1(O)CCN(c2ccnc3cc(F)c(Cl)cc23)CC1,97
11,COc1ccc(CNCc2cc3ccccc3[nH]2)cc1CN(C)C,36
12,COc1ccc2cc(NC(=O)c3cc(-c4c(C)nn(C)c4C)[nH]n3)cnc2c1,81
13,Fc1ccc(-n2cc(CNCCC3CCN(c4ccncc4)CC3)cn2)cc1,102
14,CCN(Cc1[nH]c2ccc(Cl)cc2c1C)CC1CCN(C2CCN(C)CC2)CC1,102
15,COc1ccc(-c2cc(-c3ccccc3O)n([C@@H]3C(=O)Nc4ccc(Br)cc43)n2)cc1,46
